Screen size: about 370,000 compounds; about 3,800 (1%) were called active. The sample holds actives, similar compounds and a random draw of the others, so the mix is not that of the screen. A number with no mark means an inactive call. Rule as the data show it: active = activation above about 7.8%; inactive = the rest.

The experiment in a line: SMARCA2 (BRM) function activators, primary screen, cell-based, luminescence, high throughput (AID 652017).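 Also: 0% = vehicle wells and 100% = reference activator wells.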 The conditions noted are these: MG213 cells, MMTV-luciferase reporter, dexamethasone, overnight; at 9.1 µM; hits give high values. In general terms: A reporter such as luciferase makes a cellular process visible.
`CCOC(=O)[C@]12CCCCC/C=C\1N(Cc1ccc(OC)cc1)C(=O)[C@H]2CC(=O)NCc1ccc(C)o1`: the activation is -0.44%. Turning to `O=C(OC12CCCN(C1)/C(=C/c1cccnc1)C2)C1CCCC1` (stereo not drawn), the activation was -1.64%. The result for `C[C@H](CO)N1C[C@H](C)[C@@H](CN(C)S(=O)(=O)c2ccc(F)cc2)Oc2ccc(NC(=O)CCC(F)(F)F)cc2C1=O` reads 1.28%. The result for `Cc1c(N=Nc2ccc(N(C)C)cc2)c(=O)n(-c2ccccc2)n1C` reads 7.84% (active); that for `CC(C)CNC(=O)C1(C)CCCN1C(=O)CSc1ccccc1` (stereo not drawn), -1.93%; that for `COC[C@@H]1CCCN1c1ccc2c(c1)O[C@H](C)CCN(C1CC1)S2(=O)=O`, -0.54%. Turning to `COc1cc(OC)cc(-c2cc3ccc(F)cc3cn2)c1`, the activation is 7.74%.

Turning to `COc1ccc(-c2cc(C3CCN(c4ncccc4[N+](=O)[O-])CC3)[nH]n2)cc1`, the activation was -2.21%. With `O=C(Nc1ccc2c(c1)CCC2)c1ccc(Br)s1`, the activation is 9.61% (active). Turning to `COc1ccc(NC(=O)ON=C2c3ccccc3-c3ccccc32)cc1`, the activation is 3.56%. For the compound `O=C(CCNS(=O)(=O)c1ccccc1)NCCCc1ccccc1`, the activation was -1.66%. For `O=C(NCc1ccc(Cl)cc1)C1CCCN(c2nc3ccccc3o2)C1` (stereo not drawn), the activation was -7.39%.

With `Cc1c(CCO)c(=O)n(-c2ccccc2)n1S(=O)(=O)c1ccc(F)cc1`, the activation is -2.63%.

`CC(=O)Nc1cc(-c2ccc(N3CCN(C)CC3)cc2)cn2c(-c3cccc(C(=O)N(C)C)c3)cnc12`: the activation is 5.35%. The result for `COc1ccc(-n2c(COc3ccccc3)nnc2SCC(=O)Nc2ccc3c(c2)OCO3)cc1` reads -4.96%. For the compound `CCCCCCNS(=O)(=O)c1ccccc1Br`, the activation was -0.14%. The result for `COc1ccc(C)cc1S(=O)(=O)N(CC(=O)Nc1cccc([N+](=O)[O-])c1)c1ccc(C)cc1` reads 9.29% (active); that for `CC(C)(COC(=O)Nc1ccccc1)COC(=O)Nc1ccccc1`, -1.85%. On to `COc1ccccc1CNS(=O)(=O)c1c(C)[nH]c(C)c1C(=O)N1CCCCC1`, for which the activation was 3.15%. Consider `O=C(NCCS(=O)(=O)NCc1ccc(Cl)cc1)c1ccccc1`, for which the activation was -0.89%. For the compound `O=C(NC1CCCCN(Cc2ccc(Cl)cc2)C1=O)c1ccc(Br)cc1` (stereo not drawn), the activation was -1.79%.

With `CCOc1ccc(OCc2cccc(C(=O)N(CC)CC)c2)cc1`, the activation was 6.12%. For the compound `Cc1cccc(C(=O)Nc2c(-c3ccc(F)cc3)nc3ncccn23)c1`, the activation is -2.99%. As for `Cc1[nH]n(C)c(=O)c1C(=O)c1c(-c2c(Cl)cccc2Cl)noc1C`, the activation was -2.74%.

Regarding `CCOC(=O)[C@]12CCCC3=C1N(CCC3)C(=O)[C@@H](CC(=O)N1CCSCC1)C2`, the activation was -1.03%. The result for `COc1ccccc1Cc1c(-c2ccc(Cl)cc2)nc2ccc(Cl)cn12` reads 4.42%. Take `CCC1CO/C(=C(\C(=C(Cl)Cl)N2CCOCC2)[N+](=O)[O-])N1` (stereo not drawn): the activation was -2.15%. For the compound `CCC(=O)OCCCN1C(=O)CCC12CCC(c1ccccc1)CC2` (stereo not drawn), the activation was -3.5%.

On to `COc1nc(N=C(N)N)nc2c(C)cccc12`, for which the activation was 5.28%. As for `Cc1nc2ccccc2n1CC(=O)N/N=C/c1cccs1`, the activation was 0.43%. On to `CC(=O)Nc1ccc(Nc2c3ccccc3nc3ccccc23)cc1`, for which the activation was 8.59% (active). Consider `Cc1ccc(NC(=O)C(=O)NCc2ccc(/C=N/NC(=O)c3c(C)nc4cc(C)ccn34)o2)cc1`, for which the activation is -0.59%.

Take `COc1ccc(C(=O)Nc2ccnn2C2CCN(Cc3ccncc3)CC2)cc1`: the activation was -1.75%.

`Cc1cc(-c2n[nH]c(=S)n2/N=C/C(Br)=C/c2ccccc2)n[nH]1`: the activation is 12.8% (active). Take `Cc1ccc(/C=N/NC(=O)c2sccc2OCc2ccc(F)cc2)cc1`: the activation was 3.74%. Take `COc1ccc(C(=O)Nc2ccc(C3(C#N)CCCC3)cc2)cc1OC`: the activation is 1.54%. Turning to `CCOc1ccc(-c2c(C)n([O-])c3c([n+]2=O)CCCC3)cc1`, the activation is 0.92%. In the case of `Nn1c(SCC(=O)N2c3ccccc3Sc3ccccc32)nnc1-c1n[nH]c2c1CCC2`, the activation is -2.45%. As to `Nn1c(SCC(=O)Nc2cccc3ccccc23)nnc1-c1cc(-c2ccc(F)cc2)n[nH]1`, the activation is -3.63%. In the case of `COc1ccccc1Cn1c(CO)nc2ccccc21`, the activation was -2.13%.

For `O=S1(=O)c2ccc(Br)cc2OC[C@H](Cc2ccccc2)N1Cc1cn(Cc2ccccc2)nn1`, the activation is -4.73%. In the case of `OC(CCl)CCl`, the activation is -4.79%. In the case of `CCC(C)c1ccc(NC(=S)N2CCCC2)cc1` (stereo not drawn), the activation is -0.97%. Consider `COc1ccc(/C=C2\CC3(OC(C)=O)CCCN2C3)cc1` (stereo not drawn), for which the activation is -1.45%. Regarding `O=C(N1CCOCC1)N1CC[C@H]2[C@H](CCCN2Cc2ccc(F)cc2)C1`, the activation was -1.37%. For the compound `O=C(NCCc1ccco1)c1ccc(OCc2cn3ccccc3n2)cc1`, the activation is 6.76%. `O=C(C1CCN(S(=O)(=O)c2ccccc2)CC1)N1CCN(C2CCCCC2)CC1`: the activation was -4.09%. With `CCC(C)N(C)C1CCN(C(=S)Nc2ccc(OC)cc2)CC1` (stereo not drawn), the activation was 8.91% (active). On to `CCNC(=S)N1CCN(c2ncccn2)CC1`, for which the activation is 8.35% (active). The result for `COC(=O)[C@]12C[C@H](CC(=O)NCc3ccccc3)C(=O)N(CCc3ccc(OC)c(OC)c3)C1=C[C@H](C(C)(C)C)O[C@@H]2C` reads -3.03%; that for `O=C(NC1CCCCN(Cc2cccc(C(F)(F)F)c2)C1=O)c1ccccc1I` (stereo not drawn), -2.23%. `Cc1ccc(-n2c(SCC(=O)Nc3cccc4ccccc34)nnc2-c2ccccn2)cc1`: the activation is -2.65%. Take `Cc1ccc(C(=O)CSc2ccccc2C(=O)O)cc1`: the activation is 9.24% (active). Regarding `Clc1ccc(Nc2ccc3ccccc3n2)cc1`, the activation is 5.05%. With `CC(=O)O[C@@]1(C(C)=O)CCC2[C@H]3C=C(C)C4=CC(=O)CC[C@@]4(C)C3CC[C@]21C` (stereo partly drawn), the activation is -9.82%.

`Nc1ccc(N=Nc2ccccc2Cl)c(N)n1`: the activation is 7.92% (active). `Cc1ccc(C2=CCN(C)C(=O)N2c2ccc(Cl)cc2)cc1`: the activation is 1.89%. In the case of `Cc1ccc(NC(=O)c2cc(C)nn2-c2ccccc2)c(C)c1`, the activation was -4.44%. As for `CN1CCc2c(sc3c2c(NCc2ccco2)nc2nnnn23)C1`, the activation is 0.32%. The result for `C1=C(CCNc2ncnc3c2cnn3-c2ccccc2)CCCC1` reads 10.2% (active); that for `C=CCN(C(=O)[C@@H](CCCC)[C@@H](O)c1ccc(Cl)cc1)c1ccccc1`, -3.35%; that for `CCN(CC)C(=O)CC[C@@H]1CC[C@]2(CCCN(S(=O)(=O)C3CCCCC3)C2)O1`, -3.43%. The result for `CCCCNC(=O)C[C@@H]1C(=O)N(CCc2ccc(Cl)cc2)C2=CCCC[C@]21C(=O)OCC` reads -0.47%; that for `CCN(CC)CCNC(=O)c1ccc(NC(=O)c2cc(-c3ccncc3)nc3ccccc23)cc1`, 8.42% (active); that for `CCOC(=O)c1sc2nc(C)nc(SCC(N)=O)c2c1C`, -1.05%. The result for `Cc1ccc(-n2c(SCC(=O)Nc3ccc(S(=O)(=O)Nc4nccs4)cc3)nnc2-c2cccnc2)cc1` reads -5.55%; that for `O=S1(=O)c2c(cccc2N2CCCCC2)O[C@H](COCc2ccccc2)CN1C1CC1`, -5.02%; that for `O=C(CSc1n[nH]c(-c2cccnc2)n1)Nc1ccnc2ccccc12`, -1.59%.

In the case of `COc1ccc2c(C(C)c3ccc(N)cc3)cn(C)c2c1` (stereo not drawn), the activation is -3.82%. As to `Cc1nnc(NC(=O)CSc2nccn2-c2cccc(C)c2C)s1`, the activation is -0.75%. For `O=C1C2CCCN2C(=O)N1CCCCN1CCN(c2cccc(C(F)(F)F)c2)CC1` (stereo not drawn), the activation was 2.48%. Take `Cc1sc2nc(SCC(=O)c3ccc(O)c(O)c3)n(Cc3ccco3)c(=O)c2c1C`: the activation was -5.31%. The result for `COc1ccc(NC(=O)Cn2ncn3c(cc4ccccc43)c2=O)c(OC)c1OC` reads 1.32%; that for `CC(C)CNC(=O)OCc1cn(Cc2ccc(F)cc2)nn1`, -0.88%; that for `O=C(Nc1nnc(CCc2ccccc2)s1)C1CCCO1` (stereo not drawn), 8.46% (active). For the compound `Clc1ccc(C(Cn2ccnc2)OCc2ccsc2Cl)c(Cl)c1` (stereo not drawn), the activation was -7.85%.

As for `COc1ccnc(C(=O)N2CCC(Oc3cccnc3)CC2)c1`, the activation was 3.85%. Take `Cc1cccc(C)c1NC(=S)N(Cc1cccnc1)Cc1ccccc1Cl`: the activation was -5.44%. The result for `COc1ccc(NC(=O)C(C)SCc2ccccc2)cc1` (stereo not drawn) reads -0.97%; that for `O=C(Nc1cccc([N+](=O)[O-])c1)c1ccc2c(c1)OCO2`, 8.1% (active). Take `Cc1ccccc1-n1cc(CNC(=O)CC2C(=O)NCCN2C/C=C/c2ccccc2)cn1` (stereo not drawn): the activation is -1.02%. With `Cc1nn(Cc2ccc(F)cc2)c(C)c1NC(=O)c1cccnc1Cl`, the activation was 11.7% (active). `FC(F)(F)c1cccc(-c2nc3ccccc3n2C(c2ccccc2)c2nc3ccccc3[nH]2)c1` (stereo not drawn): the activation was 9.93% (active).

As for `C[C@@H](NC(=O)c1ccccc1OCC(=O)Nc1ccc(I)cc1)C(=O)N(C)Cc1ccccc1`, the activation was -3.4%. As for `Cc1ccc(-c2nc3ccc(Cl)cn3c2Cc2ccccc2)cc1`, the activation is 10.1% (active). The result for `CC1CN(Cc2ccco2)C(=S)N(c2ccccc2)C1=O` (stereo not drawn) reads -1.86%. The result for `Cc1nn(Cc2ccc(Cl)c(Cl)c2)c(C)c1NC(=O)c1cc(C2CC2)on1` reads -4.98%; that for `COc1cc(CNCc2ccc(OC)c3ccccc23)cc(OC)c1OC`, -2.64%.

For `COc1ccc([C@H]2OC(=O)C[C@H]2C(=O)N2CCN(c3ccccc3F)CC2)cc1OC`, the activation is -3.16%. Turning to `CC(C)(C)N1CC(c2nc3ccccc3n2Cc2ccc(F)cc2)CC1=O` (stereo not drawn), the activation was 4.59%.

With `CC(C)C[C@H]1CNC(=O)C(=O)N1C[C@@H]1CCCN1C[C@H](Cc1ccccc1)N1C[C@H](CC(C)C)N(CC2CCCCCC2)C(=O)C1=O`, the activation is -3.56%. The result for `O=c1c2c(nc3n1CCCCC3)sc1c(O)cccc12` reads 10.3% (active); that for `CC(=O)n1cc([C@H]2C=C(C(=O)N3CCOCC3)O[C@@H](OCc3ccc(CO)cc3)C2)c2ccccc21`, -0.72%.
